In ChEMBL document CHEMBL1157539, “Thousands of chemical starting points for antimalarial lead identification” (Nature, 2010):

Experiments:
Type in all cases: functional
[1] = tested on: Plasmodium falciparum; experiment: GSK_TCMDC: Inhibition of Plasmodium falciparum 3D7 in whole red blood cells, using parasite LDH activity as an index of growth. Test compounds present at 2uM
[2] = tested on: Plasmodium falciparum; experiment: GSK_TCMDC: Inhibition of Plasmodium falciparum Dd2 in whole red blood cells, using parasite LDH activity as an index of growth. Test compounds present at 2uM
[3] = tested on: HepG2; experiment: GSK_TCMDC: Percent inhibition of human HepG2 cell line. Test compounds present at 10uM.

Row | SMILES | Inhibition [1] [%] | Inhibition [2] [%] | Inhibition [3] [%]
1 | Br.CCCCCCCN(CCCCCCC)CCNc1cc(C)nc2ccccc12 | 89 | 31 | 39
2 | Br.CCCc1cccc(OC)c1OCCCON1C(N)=NC(N)=NC1(C)C | 94 | 97 | 65
3 | CCN(CC)CCN(Cc1ccc(-c2ccc(C(F)(F)F)cc2)cc1)C(=O)CN1C(CCc2cccc(F)c2F)=NS(=O)(=O)c2ccccc21 | 100 | 49 | 36
4 | Cc1nc(Nc2ccc(F)cc2)nc(N2CCc3cc(O)ccc3C2C)c1C.Cl (stereo not drawn) | 99 | 97 | 0
5 | Cc1cnc(C(=O)Nc2cccc(-c3ccc(-c4nc5cc(C(F)(F)F)ccc5[nH]4)s3)c2)cn1 | 86 | 14 | 35
6 | CCc1cc2c(=O)c(-c3nc(C)cs3)c(N)oc2c(CN2CCCCC2)c1O | 99 | 97 | 0
7 | N=C(N)Nc1nc(-c2cccc(NC(=O)NCCc3c[nH]c4ccc(OCc5ccccc5)cc34)c2)cs1 | 100 | 30 | 0
8 | CCc1cn2c3c(cc(C(=O)N[C@@H](Cc4ccccc4)[C@H](O)CNCc4cccc(C)c4)cc13)N(C)S(=O)(=O)CC2.O=CO | 96 | 98 | 5
9 | CC[C@H](N/C(=N\c1ccc(-c2ccccc2)cc1)Nc1ccc(C#N)cc1O)c1ccccc1 | 99 | 97 | 0
10 | O=C(NCCN1CCCC1)N1CCCN(c2ncnc3cc(-c4ccc(Cl)cc4)sc23)CC1.O=C(O)C(F)(F)F | 96 | 32 | 13
11 | COc1cc(C(F)(F)F)nc2c(CNCCCNc3cc(=O)c4ccccc4[nH]3)scc12.Cl | 92 | 16 | 0
12 | CC(=O)Nc1nc(C(=O)Nc2ccc(-c3cccc(-c4nc5cc(F)ccc5[nH]4)c3)cc2)cs1 | 94 | 29 | 86
13 | CCCc1cc(Cc2cnc(N)nc2N)cc(CCC)c1OCCCCC(=O)O | 95 | 23 | 18
14 | O=C(Nc1ccc(-c2nc3ccccc3[nH]2)cc1)c1cncc(Br)c1 | 95 | 49 | 35
15 | Cc1cc(F)ccc1Nc1nc(N(C)c2ccccc2)c2cc(OCCN(C)C)ccc2n1 | 94 | 55 | 37
16 | O=C(NC1CC1)c1cnc(N2CCC(c3ccccc3)CC2)c(Cl)c1.O=C(O)C(F)(F)F | 94 | 95 | 6
17 | O=C(NCc1ccc(Cl)c(Cl)c1)c1ccc(C2CCCN(Cc3ccc4[nH]cnc4c3)C2)cc1 (stereo not drawn) | 100 | 83 | 9
18 | COc1cccc2c(Oc3ccccc3C)ccnc12 | 85 | 45 | 0
19 | Nc1c(Cl)cc(C(O)CNCCCCCOCCc2ccccc2)cc1C(F)(F)F (stereo not drawn) | 99 | 96 | 3
20 | Nc1ccn([C@@H]2O[C@H](COC(c3ccccc3)(c3ccccc3)c3ccccc3)[C@@H](O)[C@@H]2O)c(=O)n1 | 93 | 2 | 26
21 | CNC(=O)c1cnc(Nc2ccc(OCC(O)CN(C)C)cc2)nc1Nc1cccc(OC(C)C)c1.O=C(O)C(F)(F)F (stereo not drawn) | 100 | 100 | 21

Row | SMILES | Inhibition [1] [%] | Inhibition [2] [%] | Inhibition [3] [%]
22 | CC(CN1CCN(C)CC1)C(=O)Nc1ccc(-c2cccc(-c3nc4cc(F)ccc4[nH]3)c2)cc1 (stereo not drawn) | 100 | 99 | 8
23 | COc1ccc(-c2ccc(NC(=O)c3cccc(F)c3)cc2)cc1CNC(C)C.O=C(O)C(F)(F)F | 97 | 14 | 17
24 | Cc1cc(NC(=O)c2ccc(-c3ccccc3)cc2)no1 | 83 | 57 | 5
25 | CC(C)(C)c1ccc(NC(=O)c2cccc(CN3CCCN(Cc4ccc(F)cc4)CC3)c2)cc1.O=C(O)C(F)(F)F | 88 | 2 | 35
26 | CCOc1ccc(-c2nc(NC(=O)Cc3cccc(OC)c3)sc2C)cc1 | 97 | 28 | 15
27 | CNCCNCc1ccc(-c2ccc(-c3nc4cc(F)ccc4[nH]3)cc2)cc1.O=C(O)C(F)(F)F | 98 | 97 | 30
28 | CCc1c(CCNCCCCCCNCCc2ccc(Br)cc2)ccc(OC)c1OC.Cl | 99 | 14 | 100
29 | Cl.N#Cc1ccc2c(c1)CCN(CCC1CCC(NC(=O)Nc3ccnc4ccccc34)CC1)C2 (stereo not drawn) | 100 | 77 | 38
30 | CN(C)C(=O)O[C@@H]1CN[C@H](C#Cc2cc3ncnc(Nc4ccc5c(cnn5Cc5cccc(F)c5)c4)c3s2)C1.Cl | 97 | 68 | 0
31 | CC(C)Nc1nc(NC2CCCCC2)nc(N2CCCCCCC2)n1 | 86 | 96 | 13
32 | CCCCCC(C)N/C(=N/c1ccccc1Br)Nc1ccc([N+](=O)[O-])cc1O (stereo not drawn) | 99 | 98 | 0
33 | CC(=O)Nc1ncc(C(=O)Nc2cccc(-c3cccc(-c4nc5cc(F)ccc5[nH]4)c3)c2)s1 | 100 | 93 | 27
34 | Cc1nn(CC(C)C)c2sc(C(=O)N3CCN(S(=O)(=O)c4ccc(C#N)cc4)CC3)cc12 | 99 | 99 | 14
35 | O=C(NCc1cccc(F)c1)Nc1ccc(-c2cccc(-c3nc4cc(F)ccc4[nH]3)c2)cc1 | 88 | 2 | 31
36 | OC1=C2C(=Nc3ccccc3SC2c2cccs2)c2ccccc21 (stereo not drawn) | 96 | 93 | 8
37 | CCOC(=O)C(C)(C)Oc1ccc(C(=C2CC(C)(C)CC(C)(C)C2)c2ccc(O)cc2)cc1 | 92 | 78 | 0
38 | CCOc1ccc2c(=NN=Cc3ccccc3F)cc(C)[nH]c2c1 | 100 | 77 | 0
39 | Cc1cc(=NN=Cc2ccc(F)cc2)c2cc(C(F)(F)F)ccc2[nH]1 | 100 | 99 | 2
40 | CCN(CC)CCN(Cc1ccc(-c2ccc(C(F)(F)F)cc2)cc1)C(=O)Cn1c(CCc2cc(F)c(F)c(F)c2)nc(=O)c2ccccc21.O=C(O)C(O)C(O)C(=O)O | 100 | 70 | 31
41 | COCc1nc(-c2ccccc2)nc(N2CCN(C(=O)NC(C)C)CC2)c1Cc1ccccc1F | 96 | 94 | 35
42 | CC(C)(CNC(=O)C1CCN(Cc2ccoc2)CC1)c1nc(-c2ccc(Cl)c(O)c2)c(-c2ccncc2)[nH]1.Cl | 93 | 66 | 0

Row | SMILES | Inhibition [1] [%] | Inhibition [2] [%] | Inhibition [3] [%]
43 | Cc1ccc2c(=NN=CC=Cc3ccccc3)cc(C)[nH]c2c1 | 92 | 13 | 3
44 | CCC[C@@H]([C@@H](CC1CCCCC1)C(=O)NC(C(=O)Nc1nccs1)C(CC)c1ccccc1)N(O)C=O (stereo partly drawn) | 89 | 19 | 50
45 | COc1ccc(Nc2nc(NCc3cccnc3)cc(-c3ccc(OC)cc3)n2)cc1 | 89 | 16 | 0
46 | O=C(NC1CCC(N2CCC(O)(c3ccc(F)cc3)CC2)CC1)c1cc2ccccc2[nH]1 (stereo not drawn) | 94 | 8 | 9
47 | CC(Cc1ccc(OCCN2CCN(c3cccc(C(F)(F)F)c3)CC2)cc1)NCC(O)c1cccc(C(F)(F)F)c1.Cl (stereo not drawn) | 97 | 91 | 11
48 | Cc1c(-c2cccc(Br)c2)[nH]c2nc(N)nc(N)c12 | 100 | 61 | 8
49 | O=C(c1cccc(Br)c1)N1CCN(c2ccc([N+](=O)[O-])c(NC3CC3)c2)CC1 | 99 | 100 | 5
50 | Cc1c(C)n(C2CCCCC2)c2ncnc(OC3CCN(CC(=O)NC4CC4)CC3)c12 | 94 | 72 | 21
51 | COc1ccc(Nc2nccc(NCC(O)c3cccc(C(F)(F)F)c3)n2)cc1 (stereo not drawn) | 98 | 33 | 22
52 | CN(CCN)Cc1cccc(-c2ccc(-c3nc4cc(C(F)(F)F)ccc4[nH]3)s2)c1.O=C(O)C(F)(F)F | 100 | 92 | 27
53 | COc1cc(CNc2ncc(-c3ccsc3)c(-c3nccs3)n2)cc(OC)c1 | 86 | 82 | 3
54 | O=C(/C=C/c1ccc(C(F)(F)F)cc1)N1CCc2cc3nccc(N4CCN5CCC[C@H]5C4)c3cc21 | 86 | 21 | 0
55 | COc1ccc2nccc([C@@H](O)CN3CCC(NCc4ccc5c(c4)OCCO5)CC3)c2c1.O=C(O)C(=O)O | 100 | 92 | 9
56 | COc1ccc2[nH]cc(C3CCN(CCC4CCN(C(=O)/C=C/c5ccc(Cl)c(Cl)c5)CC4)CC3)c2c1 | 100 | 56 | 52
57 | COc1cc(NC(=O)c2sc(-c3ccc(Cl)cc3)cc2Cl)ccc1OCCN1CCCC1.O=C(O)/C=C\C(=O)O | 93 | 21 | 72
58 | O=C(Nc1ccc(F)cc1)N1CCCN(c2ccnc3cc(Cl)ccc23)CC1.O=C(O)C(F)(F)F | 97 | 16 | 7
59 | COc1ccc(-c2cnc3[nH]cc(-c4ccc(C(=O)O)c(C)c4)c3c2)cn1.O=C(O)C(F)(F)F | 99 | 99 | 23
60 | OC(CNCc1ccccc1)c1cc(OCc2ccccc2)cc(OCc2ccccc2)c1 (stereo not drawn) | 98 | 76 | 0
61 | COc1cc(Cc2cnc(N)nc2N)cc(OCc2cccc(C(=O)O)c2)c1OC.Cl | 92 | 0 | 8
